# Reference: PubChem BioAssay (Tox21)
# Where “and” joins values, the source holds several entries; their conditions need not be identical. Identical values can stand only once. Inconclusive results are not listed. Where a call stands in place of a potency, no number is given. Where a structure was tested more than once in an assay, its records may differ in their call. Calls of active or inactive are those of the source. Calls follow the shape of the dose curve; as a rule, active = well fitted curve in the direction sought with a large enough effect in the repeat runs; inconclusive = weak or mixed curves; inactive = no such curve, though single readings can be large; an effect the other way counts as inactive or inconclusive.
# Tests used:
# [1] = Human pregnane X receptor (PXR) small molecule agonists, qHTS cell viability counter screen (AID 1346977); settings: PXR-Luc HepG2 viability, CellTiter-Fluor, 24 h; series mostly up to 92.4 µM; also: nearly all actives have a fitted effect of over 50% in size
# Method in brief: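 Measures live-cell protease fluorescence (CellTiter-Fluor) in PXR-Luc HepG2 cells treated 24hr with compounds at 37C. Cells had 5hr to attach before pin transfer of DMSO solutions.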
# [2] = Caspase-3/7 induction in CHO-K1 cells by small molecules, qHTS cell viability counter screen (AID 1346979); settings: CellTiter-Fluor fluorescence, 17 h; series mostly up to 92.4 µM; also: nearly all actives have a fitted effect of over 35% in size
# Method in brief: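 In the same wells as the caspase read, viability of compound-treated wild-type CHO-K1 cells was assessed using CellTiter-Fluor, added after 16hr at 37C and measured by fluorescence following 1hr further incubation.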
# [3] = Caspase-3/7 induction in CHO-K1 cells by small molecules, qHTS assay (AID 1346980); settings: CHO-K1 caspase-3/7 induction, Caspase-Glo luminescence, 17 h; series mostly up to 92.4 µM; also: nearly all actives have a fitted effect of over 15% in size
# Method in brief: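 Luminescent Caspase-Glo 3/7 read (30min, room temperature) quantified apoptosis induction. Cells were wild-type CHO-K1, treated with compound for 17hr at 37 C and 5% CO2.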
# [4] = Caspase-3/7 induction in HepG2 cells by small molecules, qHTS cell viability counter screen (AID 1346981); settings: CellTiter-Fluor fluorescence, 17 h; series mostly up to 92.4 µM; also: nearly all actives have a fitted effect of over 30% in size
# Method in brief: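 In this quantitative HTS counter screen, compounds delivered in DMSO were left on unmodified HepG2 cells for 16 hr at 37 C. Viability was then determined fluorometrically with CellTiter-Fluor, in parallel with caspase-3/7 induction in the same wells.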
# [5] = target: Nuclear receptor subfamily 1 group I member 2 (Homo sapiens) (UniProt O75469); assay: Human pregnane X receptor (PXR) small molecule agonists, qHTS assay (AID 1346982); settings: PXR-Luc HepG2, CYP3A4 luciferase reporter, 24 h; series mostly up to 92.4 µM; also: nearly all actives have a fitted effect of over 35% in size; also: potency is read from the fitted curve at half-maximal effect
# Method in brief: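 Reporter HepG2 cells expressing PXR-Luc are cultured in charcoal-stripped FBS (5%), treated with compounds for 24 hr at 37 C, and assayed by ONE-Glo luminescence after 30 min at room temperature.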
# [6] = target: Nuclear receptor subfamily 1 group I member 2 (Rattus norvegicus) (UniProt Q9R1A7); assay: Rat pregnane X receptor (rPXR) activation by small molecules, qHTS assay (AID 1346983); settings: rPXR luciferase reporter cells, One-Glo luminescence, 24 h; stronger effect = higher value; also: nearly all actives have a fitted effect of over 20% in size
# Method in brief: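 Luminescent readout (One-Glo luciferase, 30 min room temperature) followed 24 hr compound treatment at 37 C of rPXR cells plated 2,000 per well and preincubated 5hr; qHTS format with compounds delivered in DMSO.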
# [7] = target: Nuclear receptor subfamily 1 group I member 2 (Homo sapiens) (UniProt O75469); assay: CYP3A4 induction through human pregnane X receptor (PXR) by small molecules, qHTS assay (AID 1346984); settings: DPX-2 HepG2 PXR, CYP3A4-luciferin luminescence, 24 h; series mostly up to 46.1 µM; also: nearly all actives have a fitted effect of over 40% in size
# Method in brief: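 Induction measured in HepG2-based DPX-2 cells co-expressing human PXR and a CYP3A4 promoter-driven luciferase. After a 24-hour compound exposure, cells received CYP3A4 luciferin substrate at 3uM final for 3 hours, and light output was then recorded.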
# [8] = target: Nuclear receptor subfamily 1 group I member 2 (Homo sapiens) (UniProt O75469); assay: Human pregnane X receptor (PXR) activation by small molecules, qHTS assay (AID 1346985); settings: DPX-2 HepG2 CYP3A4-luciferase, 24 h; series mostly up to 38.3 µM; also: nearly all actives have a fitted effect of over 40% in size
# Method in brief: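 DPX-2 cells (HepG2 co-transfected with a PXR response element and a CYP3A4-promoter luciferase construct) were seeded at 2,000 per well, rested 5 hr at 37C, then exposed to DMSO-dissolved compounds for 24 hr. Activation was read as luciferase luminescence.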
# [9] = target: Cytochrome P450 2D6 (Homo sapiens) (UniProt P10635); assay: Cytochrome P450 Family 2 Subfamily D Member 6 (CYP2D6) small molecule antagonists: luciferase reporter qHTS assay (AID 1671196); settings: P450-Glo CYP2D6 enzyme assay, luciferin luminescence, 1 h; series mostly up to 115 µM; also: nearly all actives have a fitted effect of over 50% in size; also: potency is read from the fitted curve at half-maximal effect
# Method in brief: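 Test chemicals meet CYP2D6 plus proluciferin substrate (10 min, RT); NADPH regenerating solution then drives turnover for 1 h. Detection reagent halts the reaction; luminescence measured after 20 min.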
# [10] = target: Cytochrome P450 2C19 (Homo sapiens) (UniProt P33261); assay: Cytochrome P450 Family 2 Subfamily C Member 19 (CYP2C19) small molecule antagonists: luciferase reporter qHTS assay (AID 1671197); settings: P450-Glo CYP2C19 enzyme, luciferin luminescence, 1 h; series mostly up to 115 µM; also: nearly all actives have a fitted effect of over 65% in size; also: potency is read from the fitted curve at half-maximal effect
# Method in brief: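 Luminescent readout of CYP2C19 activity: luciferin product detected 20 min after adding detection reagent. Before that, compound and enzyme-substrate mix preincubated 10 min at room temperature; NADPH-regenerating system started a 1 h, 37C reaction. Ketoconazole as positive control.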
# [11] = target: Cytochrome P450 2C9 (Homo sapiens) (UniProt P11712); assay: Cytochrome P450 Family 2 Subfamily C Member 9 (CYP2C9) small molecule antagonists: luciferase reporter qHTS assay (AID 1671198); settings: P450-Glo CYP2C9 enzyme assay, luciferin luminescence; series mostly up to 115 µM; also: nearly all actives have a fitted effect of over 50% in size
# Method in brief: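 Enzyme-substrate mix preincubated with compound 10 min at room temperature; reaction started with NADPH regeneration solution, 1 h 37C. Luminescent luciferin product read after 20 min detection reagent.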
# [12] = target: Cytochrome P450 1A2 (Homo sapiens) (UniProt P05177); assay: Cytochrome P450 Family 1 Subfamily A Member 2 (CYP1A2) small molecule antagonists: luciferase reporter qHTS assay (AID 1671199); settings: P450-Glo CYP1A2 enzyme, luciferin luminescence, 1 h; series mostly up to 115 µM; also: nearly all actives have a fitted effect of over 50% in size; also: potency is read from the fitted curve at half-maximal effect
# Method in brief: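 Steps: enzyme-substrate mix dispensed; test compounds and furafylline control pinned in; 10 min room temperature; NADPH regeneration solution added, 1 h; reaction stopped with luciferin detection reagent; luminescence read after 20 min.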
# [13] = target: Voltage-gated inwardly rectifying potassium channel KCNH2 (Homo sapiens) (UniProt Q12809); assay: Human Ether-a-go-go-Related Gene (hERG) channel small molecule antagonists: fluorescence cell-based qHTS assay (AID 1671200); settings: hERG-U2OS cells, FluxOR thallium flux fluorescence; series mostly up to 76.8 µM
# Method in brief: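 Quantitative HTS in hERG-U2OS cells: thallium entry through the channel reports activity, read as continuous 480/540 nm fluorescence over 2 min after stimulus addition.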
# [14] = target: Cytochrome P450 3A4 (Homo sapiens) (UniProt P08684); assay: Cytochrome P450 Family 3 Subfamily A Member 4 (CYP3A4) small molecule antagonists: luciferase reporter qHTS assay (AID 1671201); settings: P450-Glo CYP3A4 enzyme, luciferin luminescence, 1 h; series mostly up to 115 µM; also: nearly all actives have a fitted effect of over 50% in size
# Method in brief: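 Inhibition of CYP3A4 is measured as loss of light: the enzyme converts a proluciferin substrate to luciferin, detected luminescently. Reaction ran 1 h at room temperature with NADPH regeneration after a 10 min compound preincubation.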
# [15] = Caspase-3/7 induction in HepG2 cells by small molecules, qHTS assay (AID 1346978); settings: HepG2 caspase-3/7 activation, Caspase-Glo luminescence, 17 h; series mostly up to 92.4 µM; also: nearly all actives have a fitted effect of over 15% in size
# Method in brief: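 Caspase-3/7 induction was measured by Caspase-Glo 3/7 luminescence (30 min, room temperature) after a 17 hr compound exposure of wild-type HepG2 cells seeded at 2,000 per well and pre-incubated 5 hr.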
# Chain of Voltage-gated inwardly rectifying potassium channel KCNH2 (Homo sapiens) (Q12809 whole entry, looked up): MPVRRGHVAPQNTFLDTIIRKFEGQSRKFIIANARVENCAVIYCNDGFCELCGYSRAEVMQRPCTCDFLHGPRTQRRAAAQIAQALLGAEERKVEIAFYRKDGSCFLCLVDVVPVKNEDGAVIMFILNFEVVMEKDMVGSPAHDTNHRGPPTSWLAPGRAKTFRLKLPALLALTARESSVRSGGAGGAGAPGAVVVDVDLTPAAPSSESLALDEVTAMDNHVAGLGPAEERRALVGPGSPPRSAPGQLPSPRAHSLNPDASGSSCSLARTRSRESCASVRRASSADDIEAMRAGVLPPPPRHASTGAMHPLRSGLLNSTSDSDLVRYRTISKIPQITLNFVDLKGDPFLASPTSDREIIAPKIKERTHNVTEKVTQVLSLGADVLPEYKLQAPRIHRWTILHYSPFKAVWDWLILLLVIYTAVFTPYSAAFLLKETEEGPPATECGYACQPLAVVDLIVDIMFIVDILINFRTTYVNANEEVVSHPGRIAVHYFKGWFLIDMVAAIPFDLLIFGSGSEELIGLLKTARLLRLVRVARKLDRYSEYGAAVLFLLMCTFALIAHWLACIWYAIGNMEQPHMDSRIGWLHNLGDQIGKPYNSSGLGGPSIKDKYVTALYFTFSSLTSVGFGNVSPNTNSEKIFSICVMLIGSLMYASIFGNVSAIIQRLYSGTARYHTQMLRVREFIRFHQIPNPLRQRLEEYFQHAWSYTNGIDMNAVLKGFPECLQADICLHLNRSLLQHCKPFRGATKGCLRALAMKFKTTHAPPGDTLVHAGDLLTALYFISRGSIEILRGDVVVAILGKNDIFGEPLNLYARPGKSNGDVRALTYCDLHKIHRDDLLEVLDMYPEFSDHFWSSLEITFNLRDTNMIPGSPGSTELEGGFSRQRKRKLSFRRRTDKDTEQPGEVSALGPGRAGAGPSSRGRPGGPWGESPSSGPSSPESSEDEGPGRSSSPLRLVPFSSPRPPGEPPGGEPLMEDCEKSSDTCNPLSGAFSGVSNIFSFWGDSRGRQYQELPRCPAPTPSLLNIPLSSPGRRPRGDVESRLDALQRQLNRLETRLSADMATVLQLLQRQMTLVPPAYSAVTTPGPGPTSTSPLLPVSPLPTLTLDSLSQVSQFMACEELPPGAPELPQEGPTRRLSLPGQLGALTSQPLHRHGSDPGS
# Chain of Cytochrome P450 1A2 (Homo sapiens) (P05177 whole entry, looked up): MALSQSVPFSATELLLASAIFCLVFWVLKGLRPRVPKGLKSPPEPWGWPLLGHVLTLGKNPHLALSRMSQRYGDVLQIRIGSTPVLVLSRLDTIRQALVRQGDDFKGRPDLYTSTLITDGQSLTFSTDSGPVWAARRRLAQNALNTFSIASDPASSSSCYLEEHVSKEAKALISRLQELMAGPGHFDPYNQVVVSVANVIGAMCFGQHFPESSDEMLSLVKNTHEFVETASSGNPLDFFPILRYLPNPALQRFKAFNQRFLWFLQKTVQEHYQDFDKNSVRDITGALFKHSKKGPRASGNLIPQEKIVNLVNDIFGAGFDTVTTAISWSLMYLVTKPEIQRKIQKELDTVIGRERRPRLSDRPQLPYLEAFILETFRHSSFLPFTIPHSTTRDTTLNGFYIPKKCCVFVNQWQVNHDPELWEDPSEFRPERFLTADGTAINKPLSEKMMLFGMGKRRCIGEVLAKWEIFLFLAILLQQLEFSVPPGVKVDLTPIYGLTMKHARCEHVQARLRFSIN
# Chain of Cytochrome P450 2D6 (Homo sapiens) (P10635 whole entry, looked up): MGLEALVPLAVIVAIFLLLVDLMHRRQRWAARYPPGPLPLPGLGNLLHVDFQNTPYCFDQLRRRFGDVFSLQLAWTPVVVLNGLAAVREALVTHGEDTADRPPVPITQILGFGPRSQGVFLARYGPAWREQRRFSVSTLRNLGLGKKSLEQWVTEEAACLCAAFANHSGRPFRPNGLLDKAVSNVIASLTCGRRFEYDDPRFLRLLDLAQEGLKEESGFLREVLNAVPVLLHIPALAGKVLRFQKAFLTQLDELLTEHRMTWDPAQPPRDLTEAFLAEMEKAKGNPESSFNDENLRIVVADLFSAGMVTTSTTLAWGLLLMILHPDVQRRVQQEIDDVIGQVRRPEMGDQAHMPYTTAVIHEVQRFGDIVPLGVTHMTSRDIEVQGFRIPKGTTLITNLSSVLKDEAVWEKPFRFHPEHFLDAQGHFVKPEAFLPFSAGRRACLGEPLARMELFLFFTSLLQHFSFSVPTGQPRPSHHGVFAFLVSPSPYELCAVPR
# Chain of Cytochrome P450 2C9 (Homo sapiens) (P11712 whole entry, looked up): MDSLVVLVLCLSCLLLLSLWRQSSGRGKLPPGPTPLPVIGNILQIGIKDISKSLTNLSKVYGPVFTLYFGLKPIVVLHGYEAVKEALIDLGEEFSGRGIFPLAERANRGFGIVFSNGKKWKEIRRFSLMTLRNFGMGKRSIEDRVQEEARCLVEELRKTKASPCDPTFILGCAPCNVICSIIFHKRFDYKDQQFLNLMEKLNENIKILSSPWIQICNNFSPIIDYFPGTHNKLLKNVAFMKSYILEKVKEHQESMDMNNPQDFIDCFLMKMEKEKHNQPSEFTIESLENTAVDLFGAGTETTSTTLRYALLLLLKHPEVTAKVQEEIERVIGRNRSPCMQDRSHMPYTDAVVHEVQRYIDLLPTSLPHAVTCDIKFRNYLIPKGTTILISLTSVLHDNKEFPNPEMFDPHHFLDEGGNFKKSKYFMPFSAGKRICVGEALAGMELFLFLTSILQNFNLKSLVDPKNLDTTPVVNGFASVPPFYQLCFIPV
# Chain of Cytochrome P450 3A4 (Homo sapiens) (P08684 whole entry, looked up): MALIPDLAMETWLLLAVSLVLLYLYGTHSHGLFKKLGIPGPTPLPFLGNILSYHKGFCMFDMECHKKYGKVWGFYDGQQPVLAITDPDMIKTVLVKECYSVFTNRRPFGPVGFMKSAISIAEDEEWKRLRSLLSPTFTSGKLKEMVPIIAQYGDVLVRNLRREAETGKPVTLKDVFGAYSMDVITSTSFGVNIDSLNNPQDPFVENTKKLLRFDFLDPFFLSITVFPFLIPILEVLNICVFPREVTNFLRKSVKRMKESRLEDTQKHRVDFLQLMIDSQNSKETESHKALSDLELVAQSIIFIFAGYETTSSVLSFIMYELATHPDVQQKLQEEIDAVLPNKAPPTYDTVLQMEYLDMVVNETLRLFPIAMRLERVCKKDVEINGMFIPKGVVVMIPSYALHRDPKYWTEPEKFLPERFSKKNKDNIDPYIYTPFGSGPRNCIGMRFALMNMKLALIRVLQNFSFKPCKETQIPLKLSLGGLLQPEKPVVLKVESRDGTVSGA
# Chain of Cytochrome P450 2C19 (Homo sapiens) (P33261 whole entry, looked up): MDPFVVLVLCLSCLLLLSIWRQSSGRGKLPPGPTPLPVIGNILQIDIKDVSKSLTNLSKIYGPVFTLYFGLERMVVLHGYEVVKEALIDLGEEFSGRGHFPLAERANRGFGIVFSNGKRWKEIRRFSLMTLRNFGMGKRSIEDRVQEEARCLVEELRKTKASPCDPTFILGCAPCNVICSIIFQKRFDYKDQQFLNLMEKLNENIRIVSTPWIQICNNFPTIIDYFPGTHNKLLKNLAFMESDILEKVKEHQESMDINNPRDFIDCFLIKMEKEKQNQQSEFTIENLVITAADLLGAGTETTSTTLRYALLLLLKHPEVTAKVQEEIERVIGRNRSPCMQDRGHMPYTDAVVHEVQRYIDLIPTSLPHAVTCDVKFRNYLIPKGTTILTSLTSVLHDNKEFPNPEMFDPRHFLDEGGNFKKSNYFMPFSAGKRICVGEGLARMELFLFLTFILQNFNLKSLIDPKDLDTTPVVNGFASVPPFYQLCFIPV
# Chain of Nuclear receptor subfamily 1 group I member 2 (Rattus norvegicus) (Q9R1A7 whole entry, looked up): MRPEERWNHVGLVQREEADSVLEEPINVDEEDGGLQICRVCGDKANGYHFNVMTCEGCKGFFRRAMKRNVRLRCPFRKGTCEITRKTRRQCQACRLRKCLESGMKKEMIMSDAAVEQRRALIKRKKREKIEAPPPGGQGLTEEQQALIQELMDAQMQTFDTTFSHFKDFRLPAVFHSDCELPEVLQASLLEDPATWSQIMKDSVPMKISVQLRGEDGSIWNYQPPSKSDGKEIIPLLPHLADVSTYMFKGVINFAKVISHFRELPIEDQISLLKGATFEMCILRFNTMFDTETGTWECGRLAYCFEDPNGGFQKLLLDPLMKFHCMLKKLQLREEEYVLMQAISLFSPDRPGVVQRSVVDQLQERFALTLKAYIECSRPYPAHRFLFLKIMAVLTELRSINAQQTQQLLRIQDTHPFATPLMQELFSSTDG
# Chain of Nuclear receptor subfamily 1 group I member 2 (Homo sapiens) (O75469 whole entry, looked up): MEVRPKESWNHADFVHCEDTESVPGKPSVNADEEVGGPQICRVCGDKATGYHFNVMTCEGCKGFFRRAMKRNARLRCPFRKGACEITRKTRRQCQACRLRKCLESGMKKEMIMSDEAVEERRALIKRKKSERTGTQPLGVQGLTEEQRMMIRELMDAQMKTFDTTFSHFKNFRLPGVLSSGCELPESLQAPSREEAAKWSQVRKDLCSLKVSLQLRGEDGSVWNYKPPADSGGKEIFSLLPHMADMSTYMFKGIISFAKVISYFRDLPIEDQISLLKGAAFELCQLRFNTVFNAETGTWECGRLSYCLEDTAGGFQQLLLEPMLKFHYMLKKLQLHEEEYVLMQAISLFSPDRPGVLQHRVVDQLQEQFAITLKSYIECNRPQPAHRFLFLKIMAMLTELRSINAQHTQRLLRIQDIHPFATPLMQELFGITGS
SMILES,Potency [1],Potency [2],outcome [3],Potency [4],Potency [5],max activation [6],Potency [7],outcome [8],Potency [9],Potency [10],Potency [11],Potency [12],Potency [13],Potency [14],Potency [15]
CC(=O)Oc1ccc(C)cc1,inactive,inactive,inactive,inactive,inactive,-1.62% (inactive),inactive,inactive,inactive,inactive,inactive,inactive,inactive,inactive,–
CC1(C)S[C@@H]2[C@H](NC(=O)COc3ccccc3)C(=O)N2[C@H]1C(=O)O,inactive,inactive,inactive,inactive,inactive,–,–,–,–,inactive,–,inactive,inactive,–,inactive
CC(C)c1cccc(C(C)C)c1,inactive,–,inactive,inactive,inactive,–,–,–,inactive,–,inactive,inactive,–,inactive,inactive
CC(CCO)CC(C)(C)C (stereo not drawn),inactive,–,inactive,inactive,inactive,–,–,–,inactive,inactive and 79.6 µM (active),–,inactive,–,inactive,inactive
CC(C)CCCCCCCOC(=O)CCCCC(=O)OCCCCCCCC(C)C,inactive,–,inactive,inactive,50.4 µM (active) and inactive,–,–,–,inactive,92.8 µM (active) and inactive,inactive,inactive,–,inactive,inactive
COc1cc(OC)c(C(=O)CCCN2CCCC2)c(OC)c1,inactive,–,inactive,inactive,–,-3.14% (inactive),–,–,–,inactive,–,inactive,inactive,–,inactive
CCOC(=O)n1ccn(C)c1=S,inactive,inactive,inactive,inactive,inactive,-4.98% (inactive),inactive,inactive,inactive,inactive,–,39.9 µM (active) and inactive,inactive,inactive,–
C=C(C)CNCC,inactive,–,inactive,inactive,inactive,–,–,–,31.2 µM (active) and inactive,inactive,inactive,inactive,–,inactive,inactive
C=Cc1ccc(C)cc1,inactive,inactive,inactive,inactive,inactive,–,–,–,inactive,inactive,–,inactive,–,inactive,inactive
CCNC(=S)NCC,inactive,–,inactive,inactive,inactive,–,–,–,inactive,inactive,inactive,44.8 µM (active),inactive,inactive,inactive
